High-throughput results deposited in PubChem by National Center for Advancing Translational Sciences (NCATS).
Methyltransferases: Primary Screen for Target Class Profiling of Small Molecule Inhibitors of Methyltransferases. purified enzyme, MTase-Glo SAH luminescence; hits give low values. calls only at 40 µM. hit rate 3.9% among 25,000; call rule not given here
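Each enzyme was reacted with SAM and its substrate, with compounds tested once at 40 uM; SAH formed was read by MTase-Glo luminescence.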
The depositor's hits bear a star; i = inactive; + = active, no number; ! = not confirmed by another sample. The full list was thinned out, with hits kept by preference. % is set by controls: 0 for no effect and ±100 for the full control effect.

SMILES | Methyltransferases
O=C(O)CNC(=O)CNC(=O)CNC(=O)CSC(=O)c1ccccc1 | i
CC1(C(=O)NCc2ccccc2)Cn2nc(-c3ccccc3)cc2C(=O)N1c1ccc(F)cc1 (stereo not drawn) | i
COc1ccc(C(=O)NC[C@H]2Cn3ccnc3CO2)cc1 | i
CC(C)CCn1c(=O)c2ccc(C(=O)NC(C)C)cc2n2c(=O)n(CC(=O)Nc3cccc(F)c3)nc12 | i
CN(C)CCC[C@]1(c2ccc(F)cc2)OCc2cc(C#N)ccc21 | +
Cc1c(C)n(Cc2ccc(-c3ccccc3C(=O)O)cc2)c2ccc(C(=O)N[C@@H](C)c3ccc([N+](=O)[O-])cc3)cc12 | +
OC[C@H]1O[C@@H](O[C@H]2[C@H](OCc3ccccc3)O[C@H](CO[C@@H]3OC[C@@H](O)[C@H](O)[C@H]3O)[C@@H](O)[C@@H]2O)[C@H](O)[C@@H](O)[C@@H]1O | i
COCCN1C(=O)c2nc3ccccc3n2CC1(C)C(=O)NC1CCCCC1C (stereo not drawn) | i
Cc1ccc(C)c(N2CCN(C(=O)CCc3nnc4n(CCCOC(C)C)c(=O)c5ccccc5n34)CC2)c1 | i
C=CCn1c(=O)c2ccc(C(=O)NC(C)CC)cc2n2c(=O)n(CC(=O)Nc3ccc(F)cc3)nc12 (stereo not drawn) | i
O=C(NCC1CC1)c1nc2c(o1)CCN(CCCc1ccccc1)CC2 | i
Cc1ccc(NC(=O)Cn2nc3n(CC(C)C)c(=O)c4ccc(C(=O)NCC(C)C)cc4n3c2=O)cc1 | i
CC(C)CCNC(=O)N1CCn2cccc2C1C (stereo not drawn) | i
O=C(O)Cc1ccc2oc(-c3ccc(NC(=O)/C=C/c4ccc(Br)cc4)c(F)c3)nc2c1 | i
O=C1c2ccccc2C(=O)c2c(NCCc3ccc(O)cc3)ccc(NCCc3ccc(O)cc3)c21 | +
Cc1cccc(NC(=O)Cn2nc3n(CCC(C)C)c(=O)c4ccc(C(=O)NCC(C)C)cc4n3c2=O)c1 | i
COc1c2c(c(C)c3c1C(=O)OC3)OC1(C)CC(O)C3(O)C(C)(C)OC(=O)CCC3(C)C1C2 (stereo not drawn) | i
CN(C)C/C=C/C(=O)Nc1cc2c(Nc3ccc(F)c(Cl)c3)ncnc2cc1O[C@H]1CCOC1 | +
O=C(O)Cn1nnc(-c2ccc(CN(CCCCOc3ccc(CN4CCCC4)cc3)CCc3ccccc3)cc2)n1 | +
COc1cc2c(=O)[nH]c3c(C(=O)NCc4ccc5c(c4)OCO5)sc(=S)n3c2cc1OC | i
COc1ccc(CCN2CCN(CCCc3ccccc3)CC2)cc1OC | i
CC1CCC(NC(=O)c2ccc3c(=O)nc4c(-c5cccc(F)c5)n[nH]n4c3c2)CC1 (stereo not drawn) | i
C=C1CC[C@H]2C(=C)CC[C@H]3C(=C)C(=O)O[C@@H]3[C@@H]12 | i
COc1cc([C@@H]2Oc3c(OC)cc(CCCO)cc3[C@@H]2CO[C@@H]2O[C@H](CO)[C@@H](O)[C@H](O)[C@H]2O)ccc1O | i
CC1CCC(NC(=O)CCCc2nnc3n4nc(-c5ccccc5)nc4c4ccccc4n23)CC1 (stereo not drawn) | i
SMILES | Methyltransferases
CC(C)CCNC(=O)C1c2c(n(C)c3ccccc23)SCC(=O)N1c1cccc(C(F)(F)F)c1 (stereo not drawn) | i
Cc1ccc(-c2cc3c(ccn3C)c(C(=O)NCc3cccnc3)n2)cn1 | i
CCn1cc(CNc2ccc(-c3ccccc3OC)nn2)cn1 | i
COc1ccc(-c2cnc3ccc(NCc4ccc(S(N)(=O)=O)cc4)nn23)cc1OC | +
O=C(NCc1ccc(Cl)cc1)c1ccc2c(=O)[nH]c3c(C(=O)NC4CCCC4)sc(=S)n3c2c1 | +
Nc1nc(NCc2ccc(N3CCCC3=O)cc2)cc(C2CC(O)C2)n1 (stereo not drawn) | i
CCCN1C(=O)c2c(C(=O)NCc3ccccc3OC)ncn2CC1(C)C(=O)NCc1ccc(C)cc1 (stereo not drawn) | i
CC(=O)Nc1c2n(c3ccccc13)CC(C)(C(=O)NC1CCCC1)N(Cc1cccs1)C2=O (stereo not drawn) | i
CCN(CC)CCCC(C)Nc1c2ccc(Cl)cc2nc2ccc(OC)cc12 (stereo not drawn) | +!
Cc1ccccc1CN1C(=O)c2ccc(-c3ccccc3)n2CC1(C)C(=O)NC1CCCCC1 (stereo not drawn) | i
CC1(C(=O)NCc2ccccc2)Cn2c(nc3ccccc32)C(=O)N1Cc1ccc(Cl)cc1 (stereo not drawn) | i
Cc1cccc(NC(=O)N2CCn3cccc3C2C)c1C (stereo not drawn) | i
CN(Cc1nccs1)c1ncnc2ccc(-c3ccc4c(c3)OCO4)cc12 | +
CCOc1ccccc1CN1C(=O)c2cc3oc(C)cc3n2CC1(C)C(=O)NC1CCCCCCC1 (stereo not drawn) | i
CC1CCC(NC(=O)C2(C)Cn3c(cc4occc43)C(=O)N2CC(C)c2ccccc2)CC1 (stereo not drawn) | i
COc1ccc(N2C(=O)c3cc(C(C)(C)C)nn3CC2(C)C(=O)NCc2ccccc2)cc1 (stereo not drawn) | i
OC[C@@]1(O)CO[C@@H](OC[C@H]2O[C@@H](OCc3ccccc3)[C@H](O)[C@@H](O)[C@@H]2O)[C@@H]1O | i
